The source of these data is PubChem BioAssay AID720564 (Broad Institute, 2013).

SMILES strings stand for the structures. This is one part of the list. Active and inactive are the calls of the source.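 Rule for the calls: active = luminescence drop, with half-maximal potency fitted within twice the sample's top valid dose (cut at about 70 µM in these data); inactive = the rest, including signal moving the wrong way.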

This assay can be described thus: dual-tagged ARNT PAS-B bead signal quenchers – biochemical, dry powder, artefact control for ARNT/TACC3 disruptor project, dose response (AID 720564). The following applies: Dual-tagged His-ARNT PASB-GST AlphaScreen artifact counter-screen.
As to `COc1ccc(-c2nnc(NC(=O)c3ccc(S(=O)(=O)N4CCC(C)CC4)cc3)o2)cc1`, the AC50 (in general, the concentration at which the activity in the assay is half-maximal) was 67.7 µM (active). Turning to `CCCCC(=O)NC(c1ccco1)c1ccc2cccnc2c1O` (stereo not drawn), the concentration at half-maximal activity (AC50) is 13.8 µM (active). Regarding `O=C(CSc1ccc(-c2ccccn2)nn1)Nc1ccccc1`, the half-maximal activity concentration (AC50) was 15.3 µM (active).
